# Records with an inconclusive call do not appear. Activity calls are given as the source filed them. The call rests on the fitted dose curve.
# Assay: Confirmatory qHTS for inhibitors of MERS-S pseudo-typed particle cell entry
# Conditions: MERS-S pseudotyped particle entry, luciferase reporter; series mostly up to 57.1 µM
row,SMILES,Potency
1,C=CC(=O)Nc1cc(Nc2nccc(-c3cn(C)c4ccccc34)n2)c(OC)cc1N(C)CCN(C)C,6.81 µM (active)
2,COc1ccc2cc1Oc1ccc(cc1)C[C@H]1c3c(cc4c(c3Oc3cc5c(cc3OC)CCN(C)[C@@H]5C2)OCO4)CCN1C,1.71 µM (active)
3,CCCCCCCCCCCC[n+]1ccc2ccccc2c1,1.36 µM (active)
4,O=c1c(C2CC(c3ccc(-c4ccc(Br)cc4)cc3)Cc3ccccc32)c(O)sc2ccccc12 (stereo unspecified),9.61 µM (active)
5,Cc1nnc(C(=O)NC(C)(C)c2nc(C(=O)NCc3ccc(F)cc3)c(O)c(=O)n2C)o1,0.0043 µM (active)
6,Cc1c(N)nc(C(CC(N)=O)NCC(N)C(N)=O)nc1C(=O)NC(C(=O)NC(C)C(O)C(C)C(=O)NC(C(=O)NCCc1nc(-c2nc(C(=O)NCCCN[C@@H](C)c3ccccc3)cs2)cs1)C(C)O)C(O[C@@H]1O[C@@H](CO)[C@@H](O)[C@H](O)[C@@H]1O[C@H]1O[C@H](CO)[C@@H](O)[C@H](OC(N)=O)[C@@H]1O)c1cnc[nH]1 (stereo partly specified),inactive
7,COc1cccc2c1C(=O)c1c(O)c3c(c(O)c1C2=O)C[C@@](O)(C(=O)CO)C[C@@H]3O[C@H]1C[C@H](N)[C@H](OC2CCCCO2)[C@H](C)O1 (stereo partly specified),inactive
8,CCCCCCCCCCCCCC[n+]1ccc(C)cc1,2.41 µM (active)
9,N#CC(c1ccc(Cl)cc1)c1c(Cl)cc(-n2ncc(=O)[nH]c2=O)cc1Cl (stereo unspecified),7.64 µM (active)
10,C[C@]12CC[C@H](O)C[C@H]1CCC1C2CC[C@]2(C)[C@@H](c3ccc(=O)oc3)C[C@H]3O[C@]132 (stereo partly specified),3.83 µM (active)
11,CC(=O)OCC1=C(C(=O)O)N2C(=O)[C@@H](NC(=O)Cc3cccs3)[C@H]2SC1,inactive
12,CC(CN(C)C)CN1c2ccccc2CCc2ccccc21 (stereo unspecified),17.1 µM (active)
13,O=C(Nc1ccc(Cl)cc1)Nc1ccc(Cl)c(C(F)(F)F)c1,10.8 µM (active)
14,Cc1nn(C)c2c1C(c1ccccc1F)=NCC(=O)N2C,10.8 µM (active)
15,CCSc1ccc2c(c1)N(CCCN1CCN(C)CC1)c1ccccc1S2,13.6 µM (active)
16,CN(C)[C@@H](CCOc1cccc2ccccc12)c1ccccc1,12.1 µM (active)

# Source: PubChem BioAssay AID1494157 (National Center for Advancing Translational Sciences (NCATS), 2020)
